Experimental data from PubChem BioAssay AID1465 (SRMLSC, 2008).
The campaign covered roughly 220,000 compounds. About 160 (0.073%) were called active.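 How the source made its calls: active means fold induction of absorbance versus untreated yeast above a set limit, then at least 30% activation at any dose in follow-up; inconclusive means repeats straddling the limit, or above it without dose testing; inactive means fold induction below the set limit.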 Only a sample is shown. Potency and affinity values are given separately.

Test: mitochondrial function rescue without frataxin homolog – Friedreich's ataxia, plus single-dose screen, dose response (AID 1465)
Settings: S. cerevisiae Yfh1-off respiration, WST-1 reduction, 72 h; at 50 µM; stronger effect = higher value

Row | Compound | fold induction
1 | CC(Oc1cccc2c1OC(C)(C)C2)C(=O)O (configuration not stated) | 1.05 (inactive)
2 | CC(C)c1nnc(SCC(=O)N2CCc3ccccc32)n1C | 0.98 (inactive)
3 | O=C1c2ccccc2NC(c2ccc(-c3cccc([N+](=O)[O-])c3)o2)N1O (configuration not stated) | 0.9 (inactive)
4 | O=C1c2ccccc2NC(c2ccc(-c3ccc(Br)cc3)o2)N1O (configuration not stated) | 0.77 (inactive)
5 | O=c1oc2ccccc2cc1C1=Nn2c(nnc2-c2cccnc2)SC1 | 1.06 (inactive)
6 | Cc1c(/C=N/NC(=O)c2cccnc2)c2ccccc2n1Cc1ccccc1 | 1.01 (inactive)
7 | COc1ccc(Cn2c(O)c(C=Nc3ccccc3)c3ccccc3c2=O)cc1 | 1.05 (inactive)
8 | O=C(N/N=C/c1c(O)n(-c2ccccc2Cl)c(=O)c2ccccc12)c1cccnc1 | 1.49 (inactive)
9 | COc1ccc(Cn2c(O)c(C=Nc3ccc(OC)cc3)c3ccccc3c2=O)cc1 | 1.13 (inactive)
10 | CC1CCC(NC(=S)NCCN(C)C)CC1 (configuration not stated) | 1 (inactive)
11 | O=C1C2CCCN2C(c2ccc(Br)cc2)N1c1ccc(F)cc1 (configuration not stated) | 0.86 (inactive)
12 | CCOC(=O)/C(C(N)=NCC(C)C)=C(/O)c1ccccc1 | 0.925 (inactive)
13 | O=C(CSc1nc(-c2ccc(F)cc2)cc(C(F)(F)F)n1)Nc1ccc2c(c1)OCO2 | 0.96 (inactive)
14 | O=C(OCCOc1ccccc1)c1n[nH]c2ccccc12 | 0.95 (inactive)
15 | COC(=O)[C@H](C)NC(=O)Nc1ccc(OC)cc1OC | 1.1 (inactive)
16 | Cc1noc(C)c1CSc1ccc(Br)cc1 | 0.89 (inactive)
17 | COc1ccc(C(=O)NCC(=O)N/N=C/C=C/c2ccccc2)cc1OC | 0.96 (inactive)
18 | CCCCCCN1C=CC(=C/C=C(\C#N)C(=O)OCC)C=C1 | 1.18 (inactive)
19 | CCOC(=O)/C(C#N)=C/C=C1\C=Cc2ccccc2N1CC | 1 (inactive)

Row | Compound | fold induction
20 | CCCCNC(=S)N1CCN(c2ccc(C(C)=O)cc2)CC1 | 0.96 (inactive)
21 | COc1cccc(NC(=O)NCCC2=CCCCC2)c1 | 0.86 (inactive)
22 | Cc1ccccc1C(=O)NNC(=O)C(C)N1C(=O)c2ccccc2C1=O (configuration not stated) | 1.01 (inactive)
23 | NC(=S)n1[nH]c(-c2ccc([N+](=O)[O-])cc2)c(N=Nc2cccc(Cl)c2)c1=O | 1.01 (inactive)
24 | NC(=S)n1[nH]c(-c2ccc([N+](=O)[O-])cc2)c(N=Nc2ccc(Cl)cc2)c1=O | 1.58 (inactive)
25 | Cc1ccc(-n2c(SCC(=O)Nc3cc(C)on3)nc3c(c2=O)SC(C)C3)cc1 (configuration not stated) | 1.05 (inactive)
26 | CC(C)C(c1nnnn1CCc1ccccc1)N1CCOCC1 (configuration not stated) | 1.03 (inactive)
27 | COc1cccc2c1C(=O)C=C(C)C2=O | 1.23 (inactive)
28 | CC(C)(C=O)C1=CC(=O)c2ccccc2C1=O | 1.3 (inactive)
29 | Cc1ccc(N2CCN(C(=O)c3cccc([N+](=O)[O-])c3)CC2)cc1Cl | 0.82 (inactive)
30 | O=C(CSc1ccccc1)Nc1ccc(C(=O)Nc2ccc(O)cc2)cc1 | 1.06 (inactive)
31 | O=C(Cn1cnc2cc([N+](=O)[O-])ccc2c1=O)Nc1ccc2c(c1)OCO2 | 0.88 (inactive)
32 | Cc1cccc(NC(=S)NNC(=O)COc2ccc(Cl)cc2Cl)c1 | 1.14 (inactive)
33 | COc1ccc(NC(=S)NNC(=O)COc2ccc(Cl)cc2Cl)cc1 | 0.84 (inactive)
34 | O=C(NCc1ccc(Cl)cc1)C1CCC(CNc2c(N3CCOCC3)c(=O)c2=O)CC1 (configuration not stated) | 1.07 (inactive)
35 | O=C(N/N=C/c1cc([N+](=O)[O-])ccc1O)c1cc(-c2ccccc2)nc2ccccc12 | 1.16 (inactive)
36 | COc1cc([N+](=O)[O-])cc(/C=N/NC(=O)c2cc(C)nc3ccccc23)c1O | 1.4 (inactive)
37 | Cc1ccccc1-c1nc(CN2CCSCC2)c(C)o1 | 1.04 (inactive)
